Assay results: the OligoGym collection

Biological target: SIAE
Assay: pooled miR-30 sensor sort-seq; sequence = guide strand
Conditions: shRNA
Further: reference of the scale not given here.

Question: Which sensor-assay potency score (higher = more potent) does the source give for TTTAACTCGAACAACAGTTTGC here?
Answer: -0.109

Question: For TTGATGTATGAAGCAAAGCGAA, which sensor-assay potency score (higher = more potent) is on record?
Answer: -1.38

Question: How did the sensor-assay potency score (higher = more potent) turn out when TACAGAGCCAGACATCTCCAAA was run?
Answer: -1.12

Question: For TAATCCATCAGTAAACTGCATT, which sensor-assay potency score (higher = more potent) is on record?
Answer: -1.07

Question: For TATCTTGTTGTCCTTTTTCTGC, which sensor-assay potency score (higher = more potent) is on record?
Answer: -1.26

Question: Which sensor-assay potency score (higher = more potent) does the source give for TTTCACACTGGTCACTTTCTTC here?
Answer: -0.603

Question: TATCTGTAACACAGTCATCTGC was tested. Which sensor-assay potency score (higher = more potent) did it give?
Answer: -0.344

Question: With TTGAGGTCCAATTTGTCTGTAG as the sequence, how does the sensor-assay potency score (higher = more potent) read?
Answer: 0.183

Question: Which sensor-assay potency score (higher = more potent) does the source give for TTAAATATCTGTAACACAGTCA here?
Answer: 0.571

Biological target: SIK3
Assay: as above
Conditions: shRNA

Question: Which sensor-assay potency score (higher = more potent) does the source give for TTCATAATTTGAACTTCCCGGA here?
Answer: -0.153

Question: TTGAACTCTTACTGTCTTGGAA was tested. Which sensor-assay potency score (higher = more potent) did it give?
Answer: -0.119

Question: How did the sensor-assay potency score (higher = more potent) turn out when TAGCTGAGCAGAATGTCTGTAA was run?
Answer: -0.0523

Question: TCTAACACCAACATATGGCGGA was tested. Which sensor-assay potency score (higher = more potent) did it give?
Answer: 0.184

Question: TTAGTTGTTGGCATTCAGCTAT was tested. Which sensor-assay potency score (higher = more potent) did it give?
Answer: -0.107

Question: Which sensor-assay potency score (higher = more potent) does the source give for TAAATCACGATGAACAATGTTC here?
Answer: -0.457

Question: Which sensor-assay potency score (higher = more potent) does the source give for TTATCTATGATCTTGATAGCAA here?
Answer: -0.377

Question: TATGATCTTGATAGCAACCTTG was tested. Which sensor-assay potency score (higher = more potent) did it give?
Answer: -0.675

Question: With TACATAAGCATCGTCGCTGTTC as the sequence, how does the sensor-assay potency score (higher = more potent) read?
Answer: -0.402

Question: For TTAATGACTGCAGTGTCTGTTC, which sensor-assay potency score (higher = more potent) is on record?
Answer: -0.0807

Question: Which sensor-assay potency score (higher = more potent) does the source give for TCTGTTTGAACTTCCGACGTGC here?
Answer: 0.851

Question: TACTTGAACTCTTACTGTCTTG was tested. Which sensor-assay potency score (higher = more potent) did it give?
Answer: -0.689

Biological target: SIPA1L2
Assay: as above
Conditions: shRNA

Question: For TACTTTTTGAACAGTGAGCTGA, which sensor-assay potency score (higher = more potent) is on record?
Answer: 0.29

Question: With TAACAGTTCGAAGCTTTCGGAA as the sequence, how does the sensor-assay potency score (higher = more potent) read?
Answer: -0.928

Question: Which sensor-assay potency score (higher = more potent) does the source give for TTGTCGAAGAATTAATTCCAGC here?
Answer: -1.01

Question: How did the sensor-assay potency score (higher = more potent) turn out when TTATACATCTCTTCCTCTGTGC was run?
Answer: 0.628

Question: TAGCTTGTGCTTCTCTTCTTGT was tested. Which sensor-assay potency score (higher = more potent) did it give?
Answer: -0.716

Question: TTGTTCATCAAGCTTGAGCAGC was tested. Which sensor-assay potency score (higher = more potent) did it give?
Answer: -0.923

Question: Which sensor-assay potency score (higher = more potent) does the source give for TACAACATTCTTGGAATCCTTT here?
Answer: -0.254

Question: For TTGAACTTTGAAGAGGCTCTGC, which sensor-assay potency score (higher = more potent) is on record?
Answer: 0.37

Question: With TAGCGCTTCACTTTCTCCCTGT as the sequence, how does the sensor-assay potency score (higher = more potent) read?
Answer: 0.691

Question: For TTGTCTTGTTTTTCCTTCCGAA, which sensor-assay potency score (higher = more potent) is on record?
Answer: -0.306

Question: TTCAGCACAGTTGTCTACCGAG was tested. Which sensor-assay potency score (higher = more potent) did it give?
Answer: -0.567

Question: For TAATCTAATCCTGAGATGCGGA, which sensor-assay potency score (higher = more potent) is on record?
Answer: -0.642

Biological target: SIRPD
Assay: as above
Conditions: shRNA

Question: TGAACCACAAGACAGGTCCATT was tested. Which sensor-assay potency score (higher = more potent) did it give?
Answer: -1.29

Question: With TTGCACATGGAACACATGTGTG as the sequence, how does the sensor-assay potency score (higher = more potent) read?
Answer: -0.922

Question: How did the sensor-assay potency score (higher = more potent) turn out when TACAGTCTGTGACATCTCCGTT was run?
Answer: -0.562

Question: With TACTCCTTGATAGCTCTTCCTT as the sequence, how does the sensor-assay potency score (higher = more potent) read?
Answer: -0.857

Question: Which sensor-assay potency score (higher = more potent) does the source give for TTGGATTCTGCTCAGTAACAAA here?
Answer: -1.61

Question: AAATTGTAGATTAATTTCCGGT was tested. Which sensor-assay potency score (higher = more potent) did it give?
Answer: -0.422

Question: TTGTAGATTAATTTCCGGTTTG was tested. Which sensor-assay potency score (higher = more potent) did it give?
Answer: -0.577
